Calls of active or inactive are those of the source.
Tests used:
[1] = tested on: Plasmodium falciparum Sir2 (PF13_0152, Sir2A); test: pfSir2 binders on small-molecule microarrays, primary screen, biochemical, small-molecule microarray, 635 nm fluorescence (AID 1098); conditions: small-molecule microarray binding, fluorescence 635 nm; higher = more signal;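 also: score merges spot fluorescence intensity with its signal-to-noise ratio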
[2] = small-molecule microarray binders of probe aDKK1, primary screen, biochemical, biotinylated probe, 635/667 nm fluorescence (AID 1099); conditions: higher = more signal;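 also: score merges 667nm spot fluorescence with signal to noise across triplicate slides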
[3] = small-molecule microarray binders of probe aCHRDL2, primary screen, biochemical, biotinylated probe, 635/667 nm fluorescence (AID 1100); conditions: higher = more signal
[4] = splicing luciferase reporter signal modulators, primary screen, spliceosome inhibition project, cell-based, HEK293, splice +/- reporter (AID 1101); conditions: luminescence, 24 h, higher = more signal, called active from +8 up or from −8 down;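 also: HEK293 cells carrying a splicing-competent luciferase reporter gene; test concentration not given here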
[5] = target: Fibroblast growth factor 10 (Homo sapiens) (UniProt O15520); test: FGF10 binders on small-molecule microarrays, primary screen, biochemical, small-molecule microarray, 635 nm fluorescence (AID 1102); conditions: FGF10 binding, fluorescence 635 nm, higher = more signal
[6] = tested on: glycogen synthase kinase-3 (GSK3A per assay name; protocol says GSK3B); test: GSK3 binders on small-molecule microarrays, primary screen, biochemical, small-molecule microarray, 635 nm fluorescence, GSK3A (AID 1103); conditions: small-molecule microarray binding, fluorescence 635 nm; higher = more signal; also: the record names both GSK3A and GSK3B
[7] = target: Epidermal growth factor receptor (Homo sapiens) (UniProt P00533); test: EGFR binders on small-molecule microarrays, primary screen, biochemical, small-molecule microarray, 635 nm fluorescence (AID 1104); conditions: EGFR binding, higher = more signal;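 also: score merges 667 nm emission intensity with spot signal to noise over triplicate slides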
[8] = target: Follistatin-related protein 3 (Homo sapiens) (UniProt O95633); test: FSTL3 binders on small-molecule microarrays, primary screen, biochemical, small-molecule microarray, 635 nm fluorescence (AID 1105); conditions: FSTL3 binding, higher = more signal;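 also: score merges emission near 667 nm and signal to noise per printed spot across three slides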
[9] = target: Dickkopf-related protein 1 (Homo sapiens) (UniProt O94907); test: DKK1 binders on small-molecule microarrays, primary screen, biochemical, small-molecule microarray, 635 nm fluorescence scan (AID 1106); conditions: DKK1 binding, higher = more signal;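 also: score merges emission near 667 nm with signal to noise over three replicate slides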
[10] = tested on: Inhibin beta A chain (activin A); test: INHBA (activin A) binders on microarrays, primary screen, biochemical, small-molecule microarray, 635 nm fluorescence scan (AID 1107); conditions: small-molecule microarray binding, higher = more signal;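 also: mouse activin A protein probed at 4.33 µg/mL on printed slides; score merges bound-protein fluorescence near 667 nm with spot signal-to-noise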
[11] = tested on: Human papillomavirus type 1a protein E7 (residues 44-93); test: HPV1a E7 fragment binders on microarrays, primary screen, biochemical, small-molecule microarray, residues 44-93, 635 nm fluorescence (AID 1108); conditions: small-molecule microarray binding, fluorescence 635 nm; higher = more signal;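 also: E7 fragment applied at 1 µg/mL in TBST for 1 h at 4 C; score combines spot fluorescence with its signal to noise ratio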
[12] = modulators of HCV replicon luciferase signal, primary screen, HCV replication inhibitor project, Huh7 cells, luciferase reporter (AID 1109); conditions: 48 h, higher = more signal;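 also: huh7 hepatoma cells harbouring a luciferase neomycin HCV replicon reporter; luciferase luminescence as measure of HCV replicon replication; test concentration not given here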
[13] = target: Left-right determination factor 2 (Homo sapiens) (UniProt O00292); test: LEFTY2 binders on small-molecule microarrays, primary screen, biochemical, small-molecule microarray, 635 nm fluorescence scan (AID 1110); conditions: LEFTY2 binding, higher = more signal
[14] = target: Calmodulin-1 (Homo sapiens) (UniProt P0DP23); test: CALM1 binders on microarrays, EGTA buffer, profiling panel, biochemical, small-molecule microarray, Cy5-labelled CALM1 (AID 1111); conditions: Cy5-CALM1 binding fluorescence, higher = more signal;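 also: labelled calmodulin applied in Tris saline Tween buffer holding calcium plus EGTA and DTT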
[15] = target: Calmodulin-1 (Homo sapiens) (UniProt P0DP23); test: calcium-bound CALM1 binders on microarrays, profiling panel, artefact control for SMM control-protein annotation, biochemical, small-molecule microarray, Cy5-labelled CALM1, plus calcium (AID 1112); conditions: Cy5-CALM1 binding fluorescence, higher = more signal;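 also: score merges spot fluorescence with signal to noise from triplicate slides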
[16] = small-molecule microarray binders of probe aWnt5a, primary screen, biochemical, biotinylated probe, 635/667 nm fluorescence (AID 1113); conditions: higher = more signal;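 also: score merges 667 nm fluorescence intensity with signal-to-noise per printed feature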
[17] = small-molecule microarray binders of probe aShh, primary screen, biochemical, biotinylated probe, 635/667 nm fluorescence (AID 1114); conditions: higher = more signal;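 also: probe is biotin-labelled aShh protein from a stem cell growth factor screen; measures binding of labelled protein to compounds printed on the slide; score merges feature fluorescence at 667 nm with signal-to-noise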
[18] = small-molecule microarray binders of probe aNog, primary screen, biochemical, biotinylated probe, 635/667 nm fluorescence (AID 1115); conditions: higher = more signal;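 also: probe is biotinylated aNog protein used at 0.15 µg/mL for 1 h at 4 C; z-score combines 667 nm fluorescence of each spot with its signal to noise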
[19] = target: Torsin-1A-interacting protein 1 (Homo sapiens) (UniProt Q5JTV8); test: LAP1 binders from COS7 cell lysate, primary screen, small-molecule microarray, 635/667 nm fluorescence (AID 1116); conditions: COS7-hLAP1 lysate binding, 635 nm fluorescence, higher = more signal
[20] = target: Alpha-bungarotoxin (Bungarus multicinctus) (UniProt P60615); test: alpha-bungarotoxin binders on microarray, profiling panel, artefact control for SMM control protein annotation, biochemical, small-molecule microarray, Alexa647 label, 635/667 nm fluorescence (AID 1117); conditions: alpha-BTX-A647 binding fluorescence, higher = more signal
Alpha-bungarotoxin (Bungarus multicinctus), sequence (P60615 whole entry, looked up): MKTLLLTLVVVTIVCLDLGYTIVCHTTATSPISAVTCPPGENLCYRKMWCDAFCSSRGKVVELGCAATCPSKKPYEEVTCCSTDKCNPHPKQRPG

Epidermal growth factor receptor (Homo sapiens), sequence (P00533 whole entry, looked up): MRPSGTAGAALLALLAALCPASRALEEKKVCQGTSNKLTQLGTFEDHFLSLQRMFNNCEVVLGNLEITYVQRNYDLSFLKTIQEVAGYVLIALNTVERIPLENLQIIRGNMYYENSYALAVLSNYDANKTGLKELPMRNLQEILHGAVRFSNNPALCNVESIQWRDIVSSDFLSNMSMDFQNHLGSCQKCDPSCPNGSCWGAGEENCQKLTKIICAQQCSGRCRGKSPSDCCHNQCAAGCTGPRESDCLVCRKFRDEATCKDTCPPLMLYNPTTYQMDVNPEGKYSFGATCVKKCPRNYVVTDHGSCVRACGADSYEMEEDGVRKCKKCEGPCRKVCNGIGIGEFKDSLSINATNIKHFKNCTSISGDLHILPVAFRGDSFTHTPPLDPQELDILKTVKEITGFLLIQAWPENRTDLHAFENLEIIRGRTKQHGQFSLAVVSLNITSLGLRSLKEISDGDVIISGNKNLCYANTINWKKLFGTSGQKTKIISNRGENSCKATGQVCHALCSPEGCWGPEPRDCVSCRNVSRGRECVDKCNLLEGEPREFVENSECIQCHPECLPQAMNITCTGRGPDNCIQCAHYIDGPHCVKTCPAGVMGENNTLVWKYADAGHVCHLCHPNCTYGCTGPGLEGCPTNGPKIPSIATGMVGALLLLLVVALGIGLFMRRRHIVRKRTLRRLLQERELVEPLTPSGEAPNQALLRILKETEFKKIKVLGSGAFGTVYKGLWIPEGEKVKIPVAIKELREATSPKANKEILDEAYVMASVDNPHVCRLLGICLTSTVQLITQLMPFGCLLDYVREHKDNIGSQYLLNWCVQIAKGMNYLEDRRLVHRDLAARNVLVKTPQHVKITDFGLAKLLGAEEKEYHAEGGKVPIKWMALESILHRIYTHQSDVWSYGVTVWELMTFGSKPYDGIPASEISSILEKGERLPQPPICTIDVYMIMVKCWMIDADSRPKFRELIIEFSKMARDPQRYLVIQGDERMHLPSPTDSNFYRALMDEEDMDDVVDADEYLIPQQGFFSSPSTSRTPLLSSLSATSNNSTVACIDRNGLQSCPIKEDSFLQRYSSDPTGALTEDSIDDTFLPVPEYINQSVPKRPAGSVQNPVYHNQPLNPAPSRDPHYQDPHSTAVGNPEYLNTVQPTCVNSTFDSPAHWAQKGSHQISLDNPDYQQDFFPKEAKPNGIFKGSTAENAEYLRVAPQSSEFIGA
Torsin-1A-interacting protein 1 (Homo sapiens), sequence (Q5JTV8 whole entry, looked up): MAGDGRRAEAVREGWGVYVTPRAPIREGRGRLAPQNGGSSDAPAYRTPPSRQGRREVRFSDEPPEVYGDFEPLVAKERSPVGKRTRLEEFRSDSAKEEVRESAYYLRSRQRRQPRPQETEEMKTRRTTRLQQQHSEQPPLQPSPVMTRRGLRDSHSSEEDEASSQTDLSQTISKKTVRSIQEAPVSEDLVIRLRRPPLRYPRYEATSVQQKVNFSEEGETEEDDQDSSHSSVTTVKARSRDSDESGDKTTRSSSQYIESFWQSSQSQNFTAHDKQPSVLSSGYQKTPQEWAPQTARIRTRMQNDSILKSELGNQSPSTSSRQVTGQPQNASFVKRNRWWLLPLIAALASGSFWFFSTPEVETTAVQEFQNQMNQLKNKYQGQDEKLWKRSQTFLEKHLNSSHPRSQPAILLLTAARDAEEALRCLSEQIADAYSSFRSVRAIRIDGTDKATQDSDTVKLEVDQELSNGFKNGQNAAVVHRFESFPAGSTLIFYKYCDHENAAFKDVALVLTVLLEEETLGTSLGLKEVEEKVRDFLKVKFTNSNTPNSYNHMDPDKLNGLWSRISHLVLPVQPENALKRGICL
Fibroblast growth factor 10 (Homo sapiens), sequence (O15520 whole entry, looked up): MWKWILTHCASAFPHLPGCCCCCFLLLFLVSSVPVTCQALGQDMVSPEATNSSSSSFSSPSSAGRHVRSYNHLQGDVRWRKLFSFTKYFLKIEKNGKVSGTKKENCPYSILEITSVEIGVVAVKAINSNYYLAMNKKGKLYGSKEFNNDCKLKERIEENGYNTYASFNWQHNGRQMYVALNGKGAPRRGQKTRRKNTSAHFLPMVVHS
Follistatin-related protein 3 (Homo sapiens), sequence (O95633 whole entry, looked up): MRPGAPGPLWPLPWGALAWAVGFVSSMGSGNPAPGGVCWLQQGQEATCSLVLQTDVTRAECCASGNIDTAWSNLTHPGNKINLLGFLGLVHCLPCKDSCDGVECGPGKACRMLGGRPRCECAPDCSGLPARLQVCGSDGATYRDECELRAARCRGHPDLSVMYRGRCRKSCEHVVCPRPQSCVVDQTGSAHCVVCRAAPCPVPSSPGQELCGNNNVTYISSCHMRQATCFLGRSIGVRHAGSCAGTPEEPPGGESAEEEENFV
Left-right determination factor 2 (Homo sapiens), sequence (O00292 whole entry, looked up): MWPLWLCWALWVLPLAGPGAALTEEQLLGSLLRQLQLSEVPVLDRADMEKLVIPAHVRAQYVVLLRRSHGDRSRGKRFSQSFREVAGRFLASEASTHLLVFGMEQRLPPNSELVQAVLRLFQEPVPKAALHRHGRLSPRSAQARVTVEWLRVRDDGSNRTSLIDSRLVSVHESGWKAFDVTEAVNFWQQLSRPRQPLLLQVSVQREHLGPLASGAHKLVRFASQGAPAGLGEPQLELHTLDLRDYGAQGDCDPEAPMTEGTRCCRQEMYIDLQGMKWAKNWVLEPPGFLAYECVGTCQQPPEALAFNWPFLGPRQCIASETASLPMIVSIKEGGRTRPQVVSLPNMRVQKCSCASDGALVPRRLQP
Dickkopf-related protein 1 (Homo sapiens), sequence (O94907 whole entry, looked up): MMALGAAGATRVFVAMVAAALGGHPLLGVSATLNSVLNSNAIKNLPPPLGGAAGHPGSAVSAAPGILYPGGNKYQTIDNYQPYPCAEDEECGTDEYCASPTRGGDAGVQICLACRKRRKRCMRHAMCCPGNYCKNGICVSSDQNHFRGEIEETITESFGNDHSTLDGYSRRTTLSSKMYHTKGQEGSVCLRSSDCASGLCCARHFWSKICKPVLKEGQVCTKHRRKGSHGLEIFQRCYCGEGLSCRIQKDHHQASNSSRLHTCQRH

Compound | composite z-score [1] | composite z-score [2] | composite z-score [3] | z-score [4] | composite z-score [5] | composite z-score [6] | composite z-score [7] | composite z-score [8] | composite z-score [9] | composite z-score [10] | composite z-score [11] | z-score [12] | composite z-score [13] | composite z-score [14] | composite z-score [15] | composite z-score [16] | composite z-score [17] | composite z-score [18] | composite z-score [19] | composite z-score [20]
C=CCC(OC(C)=O)[C@@H]1[C@@H](N(Cc2ccc(-c3cccc(C(F)(F)F)c3)o2)C(=O)c2ccc(-c3ccccc3)cc2)c2cc(OCCCO)ccc2N1C(=O)Cc1ccc(OC)cc1 (stereo not given in full) | -0.0081 | 0.109 | 0.796 | -1.07 (inactive) | -0.0385 | -0.661 | -0.574 | -0.201 | -0.361 | 1.44 | -0.0271 | -0.169 | -0.236 | -1.05 | 0.897 | -0.104 | -0.0931 | -0.0086 | -0.0085 | 0.497
COCCOC(=O)N1C(=O)[C@@]2(c3cc(C#CCNC(N)=O)ccc31)[C@H](c1ccccc1OCCO)N1[C@H](c3ccccc3)[C@H](c3ccccc3)OC(=O)[C@H]1[C@@H]2C(=O)Nc1nc2ccccc2s1 | 0.852 | 0.868 | 1.13 | -0.349 (inactive) | 0.141 | 0.218 | 0.135 | 0.572 | 0.505 | 0.887 | 0.872 | 0.048 | 0.163 | 1.58 | 1.14 | -0.0758 | 0.284 | 0.561 | 0.745 | 2.51
O=C(N1CCCCC1)[C@@]1(Cc2ccccc2)N=C(c2ccc(OCCCO)cc2)O[C@H]1c1ccccc1 | 1.43 | 1.26 | 1.31 | -1.96 (inactive) | 0.942 | 0.258 | -0.32 | 0.606 | 0.0474 | 0.766 | 0.73 | -2.94 | -0.458 | 2.45 | 1.09 | 0.801 | 0.106 | 1.9 | 2.95 | 3.12
CC(C)CCC[C@@H](C)[C@H]1CC[C@@]2(C)C3=C(CC[C@]12C)[C@@]1(C)CC[C@H](OC(=O)CCl)C(C)(C)C1CC3 (stereo not given in full) | 0.346 | -0.0827 | -0.49 | 0.0767 (inactive) | 0.471 | 0.684 | 0.372 | 0.675 | 0.604 | 0.0773 | 0.637 | -0.143 | 0.448 | -0.0581 | -0.552 | 0.0115 | -0.424 | 0.0983 | 0.247 | 0.587
COCCOC(=O)N1C(=O)[C@@]2(c3cc(C#CC4(O)CCCCCC4)ccc31)[C@H](c1ccccc1OCCO)N1[C@H](c3ccccc3)[C@H](c3ccccc3)OC(=O)[C@H]1[C@@H]2C(=O)Nc1nc2ccccc2s1 | 0.81 | 0.55 | 0.65 | -0.318 (inactive) | 0.989 | 1.23 | 0.45 | 1.07 | 0.816 | 0.995 | 0.425 | -1.51 | 0.636 | 1.59 | 0.941 | 0.0317 | 0.275 | 0.182 | 1.46 | 2.25
CC(C)(C)OC(=O)CC[C@@]12N=C(c3ccc(OCCCO)cc3)O[C@@H]1c1ccccc1CN(Cc1ccccc1)C2=O | 1.39 | 0.578 | 0.505 | -0.0992 (inactive) | 1.14 | 1.19 | 0.12 | 0.459 | 0.388 | 0.682 | 0.33 | -2.92 | -0.152 | 0.927 | 0.368 | -0.0981 | 1.23 | 0.36 | 0.886 | 0.941
NC(=O)NCC#Cc1ccc2c(c1)[C@]1(C(=O)N2)[C@H](c2ccc(OCCO)cc2)N2[C@H](c3ccccc3)[C@H](c3ccccc3)OC(=O)[C@H]2[C@@H]1C(=O)Nc1nc2ccccc2s1 | 0.0284 | 0.918 | 1.2 | -1 (inactive) | 0.178 | -0.282 | -0.345 | 0.224 | -0.463 | 1.35 | -0.107 | -0.495 | -0.64 | 0.728 | 0.789 | -0.184 | 0.046 | 0.339 | 0.173 | 1.03
COc1ccc(C#Cc2ccc3c(c2)[C@]2(C(=O)N3)[C@H](c3ccc(O)cc3)N3[C@H](c4ccccc4)[C@H](c4ccccc4)OC(=O)[C@H]3[C@@H]2C(N)=O)cc1 | 0.348 | -0.0576 | 0.698 | 6.64 (inactive) | -0.425 | -0.381 | -1.06 | -1.08 | -0.67 | 0.227 | 0.53 | -1.68 | -1.07 | 0.0315 | 1.03 | -0.136 | 0.0735 | 0.482 | -0.203 | 0.997
CC1CC/C=C\[C@H]2OC34C=CCN(C(C)C)C(=O)[C@H]3N(C(CO)C(C)C)C(=O)[C@@H]4C2C(=O)O1 (stereo not given in full) | -0.144 | 0.0383 | 0.228 | -0.0607 (inactive) | -0.505 | -0.95 | -0.818 | -0.253 | -0.429 | 0.64 | -1.48 | -0.403 | -0.944 | -1 | -0.339 | -0.202 | -0.0626 | -0.178 | 0.193 | -2.8
CCCCCCC#C[Si](O[C@H](c1ccccc1)c1cn(Cc2ccccc2)nn1)(C(C)C)C(C)C | -0.068 | -0.0783 | -0.14 | -1.51 (inactive) | 0.232 | 0.305 | 0.302 | 0.388 | 0.279 | 0.403 | 0.382 | -1.93 | 0.367 | -0.0092 | 0.716 | -0.151 | -0.108 | -0.183 | 0.523 | 0.172
CC(C)N1C(=O)c2ccccc2[C@@H](C(=O)NCc2ccccc2)[C@@H]1c1ccc(CO)cc1 | 1.05 | 0.326 | 0.932 | -0.242 (inactive) | -0.844 | 0.192 | -0.183 | -0.0398 | -0.319 | 0.481 | 0.319 | 0.313 | -0.514 | -0.808 | 0.306 | -0.178 | -0.203 | 0.198 | 0.481 | -1.92

Reference: PubChem BioAssay
